PubChem BioAssay (NCI)
This is part of a sample that, as a whole, favours compounds with a hit. Of some 83,000 tested, about 20% had one in any assay.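 Interpretation: 100, growth as untreated; towards 0, rising growth inhibition; 0, no net growth; 0 to -100, cell death. Compounds scoring below 10 were considered active.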 The source made the active and inactive calls. *1 amine or outer side, *2 acyl side, *3 side chain or, on linkers, in order; H or OH if unused. Where a SMILES comes first, the peptide text is derived from it. Bridges are numbered along the chain shown (N, C = ends). Roman numbers before positions name the chains, in order. [ ]: non-standard residue; d: D form. Actinocin(1to9) = Cc1c2oc3c(C)ccc(C(=O)[*:2])c3nc-2c(C(=O)[*:1])c(N)c1=O; NMeV = CN[CH](C(=O)O)C(C)C; Sar = CNCC(=O)O

The molecules below were run on MOLT-4 leukemia (assay: NCI-60 one-dose screen, 48 h (100 = growth as untreated, 0 = no growth, -100 = all killed)). Conditions: 10 µM unless noted.
Description: Growth inhibition of the MOLT-4 human tumor cell line is measured as a screen for anti-cancer activity. Cells are grown in 96 well plates and exposed to the test compound for 48 hours. Compounds are tested at a single concentration, which is 10^-5 M for most compounds. The reported endpoint is percent growth (GI% or GIPRCNT), where numbers from 0 - 100% represent growth inhibition, and numbers from -100% - 0 represent cell death. For example, a value of 40 represents 60% growth inhibition. A value of 0 means no net growth occurred over the course of the experiment. A value of -40 indicates 40% of cells at the beginning of the experiment died by the end of the experiment. A value of -100 means all cells are dead at the end of the experiment.
NCI-60 Human Tumor Cell Lines Screen was performed using the standard one-dose NCI protocol, which is described in more detail at https://dtp.cancer.gov/discovery_development/nci-60/default.htm.
Compounds with GIPRCNT values below 10 were considered active. Activity score was based on GIPRCNT using the following formula: […]
Score is 0 for GIPRCNT values of 100 or above, 50 for GIPRCNT values of 0, and 100 for GIPRCNT values of -100.
In the case of `O/N=C1\c2ccccc2-c2ccc(F)cc21`, the growth is reported as 71.6% (inactive). In the case of `NC1=C(Br)C(=O)c2ncccc2C1=O`, the growth is reported as -5.62% (active). `Cc1nnc(N/N=C/c2ccc([N+](=O)[O-])o2)[nH]c1=O` was tested, and the growth was 5.88% (active). With `CC(=O)c1c(O)c(C)c(O)c2c1OC1=CC(=O)C(C(C)=O)C(=O)C12C` (stereo not given) the growth was 71.9% (inactive). With `O=C(c1ccccc1)C(Br)[N+](=O)[O-]` (stereo not given) the growth was 20.6% (inactive). With `CCCCCCCCCCCC(=O)OC(C)C(=O)NCCCC` (stereo not given) the growth was 87.7% (inactive). With `O=C1C=CC(=O)N1c1ccc(O)cc1` the growth was 104% (inactive). With `Oc1ccc(Cl)cc1C(c1cc(Cl)ccc1O)C(Cl)(Cl)Cl` the growth was 2.12% (active). For `CCC(=O)c1cc([N+](=O)[O-])c(Br)s1`, the growth was 33.9% (inactive). `CCCCCC[C@@H](O)C/C=C\CCCCCCCC(=O)OCCOC` was tested, and the growth was 122% (inactive). With `CC(C)(C)c1ccc(O)c(Br)c1` the growth was 112% (inactive). For `Oc1ccc2c(c1)CCc1ccccc1-2`, the growth was 103% (inactive). With `CC(=O)OC1CC2CCC1(C)C2(C)C` (stereo not given) the growth was 112% (inactive). In the case of `CCC(C)C(N)C(=O)NC(CC(N)=O)C(=O)NC(CC(C)C)C(=O)NC(CCCCN)C(=O)NC(C)C(=O)NC(CC(C)C)C(=O)NC(C)C(=O)NC(C)C(=O)NC(CC(C)C)C(=O)NC(C)C(=O)NC(CCCCN)C(=O)NC(CCCCN)C(=O)NC(C(=O)NC(CC(C)C)C(N)=O)C(C)CC` (stereo not given), the growth is reported as 94% (inactive). With `O=C(NOC(=O)c1ccccc1)c1ccccc1` the growth was 93% (inactive). In the case of `O=C(c1ccccc1)c1cc2ccccc2oc1=O`, the growth is reported as 105% (inactive). With `CC(/C=N/NC(N)=S)Cc1ccc(C(C)C)cc1` (stereo not given) the growth was 67.7% (inactive). `CC1(C)OC2C(COC(c3ccccc3)(c3ccccc3)c3ccccc3)OC(c3c[nH]c4c(N)ncnc34)C2O1` (stereo not given) was tested, and the growth was -7.93% (active). `CCOc1ccc(Nc2nc3c(s2)C(=O)c2ccccc2C3=O)cc1` was tested, and the growth was 48.5% (inactive). For `CCOC(=O)C1=C(C(=O)c2ccccc2)C(c2cccc([N+](=O)[O-])c2)C(C(=O)c2ccccc2)=C(C(=O)OCC)N1`, the growth was 52.2% (inactive). For `COC(=O)[C@]1(C)CCC[C@]2(C)c3ccc(C(C)C)cc3C(=O)[C@@H](Br)[C@@H]12`, the growth was 60.1% (inactive). For `CC(C)(C)CC(C)(C)c1ccc(OCCOCCSC(=N)N)cc1`, the growth was 14.4% (inactive). With `CCCCCC/C=C1\CCC(CN2CCCC2)C1=O` (stereo not given) the growth was 60.2% (inactive). For `CCCCCCCCCCCC[n+]1ccc(CCCCCCCCC)cc1`, the growth was -44.7% (active). In the case of `COc1ccc2nc3cc([N+](=O)[O-])ccc3c(NNc3ccccc3)c2c1`, the growth is reported as 128% (inactive). With `CC(C)=CCCC(C)C1=C(O)C(=O)C(C)=CC1=O` (stereo not given) the growth was -30.1% (active). With `CCC1CCCCN1C(=S)N/N=C(\C)c1ccccn1` (stereo not given) the growth was 13.3% (inactive). For `CN(C)c1ccc(/C=C/c2nccc3ccccc23)cc1`, the growth was 99.9% (inactive). With `Cc1ccc2c(c1)sc(-c1ccc(N(C)C)cc1)[n+]2C` the growth was -42.4% (active). With `CCc1cccc(CC)c1N1C(=O)C=CC1=O` the growth was -10% (active). With `COc1cc(NCc2ccc3nc(N)nc(N)c3c2C)cc(OC)c1OC` (tested in a mixture with another compound) the growth was 20.6% (inactive). In the case of `NC(CS/C(Cl)=C/Cl)C(=O)O` (stereo not given), the growth is reported as 97.1% (inactive). With `O=C(Cc1nc2cc(Cl)c(Cl)cc2nc1CC(=O)c1cccnc1)c1cccnc1` the growth was 38.8% (inactive). In the case of `O=C1CSC(=S)N1Cc1cccnc1`, the growth is reported as 51.4% (inactive). `OC(c1cc2ccc(C(F)(F)F)cc2c2cc(C(F)(F)F)ccc12)C1CCCCN1` (stereo not given) was tested, and the growth was -73.4% (active). `CCCCCCCCC(=O)OCCCC(CCC(CCC1CCCO1)OC(=O)CCCCCCCC)OC(=O)CCCCCCCC` (stereo not given) was tested, and the growth was 117% (inactive). With `NC(=S)N/N=C\c1nccc2c(N)cccc12` the growth was 3.28% (active). `COc1cccc2c1C(=O)c1c(O)c3c(c(O)c1C2=O)C[C@@](O)(C(=O)CO)C[C@@H]3OC1CC(OC(C)=O)C(OC(C)=O)C(C)O1` (stereo not given in full) was tested, and the growth was -53.2% (active). In the case of `CCCCCCCCCCCCCCCCSC(=NCC)NCC`, the growth is reported as -47.7% (active). `CCC(C)C1NC(=O)C(NC(=O)c2c3nc4c(C(=O)NC5C(=O)NC(C(C)CC)C(=O)N6CCCC6C(=O)N(C)CC(=O)N(C)C(C(C)C)C(=O)OC5C)ccc(C)c4oc-3c(C)c(=O)c2N)C(C)OC(=O)C(C(C)C)N(C)C(=O)CN(C)C(=O)C2CCCN2C1=O` (stereo not given) (I: TIP[Sar][NMeV] / II: TIP[Sar][NMeV]; ester I:1-I:C, II:1-II:C; linker I:N-II:N via Actinocin(1to9); configuration not given here) was tested, and the growth was -0.501% (active).
